This is an account of results in PubChem BioAssay AID618 (Sanford-Burnham Center for Chemical Genomics, 2007).

The campaign covered roughly 87,000 compounds. About 540 (0.62%) were called active. The rule behind the calls is not given here. For the sample, actives were picked, then their nearest neighbours and some compounds at random. Measured potencies and affinities stand elsewhere.

The nature of the assay: MT1-MMP gene expression reporter suppression – cell-based, luciferase reporter, luminescence (AID 618).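 Note: actives suppress MT1-MMP promoter-driven transcription so potencies describe inhibitors.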 Conditions: MT1-MMP promoter luciferase reporter cells. In general terms: In a reporter assay the amount or activity of a reporter protein is the signal.
Regarding `CSc1nc2sc3c(c2c(=O)n1C)CCC(C)C3` (stereo not drawn), the compound was called inactive.

Turning to `Cc1ccc(NC(=O)c2cc(C)on2)cc1`, the outcome was inactive.

Turning to `Cc1ccc(NC(=O)c2ccc(S(=O)(=O)N3CCCC3)cc2)cc1`, the compound was called inactive.

Take `CCn1c(C)nc2cc(-c3nnc(-c4c(-c5ccccc5)noc4C)o3)ccc21`: the outcome was inactive.

`N#CC1=C(N)SC(N)=C(C#N)C1C1CC=CCC1` (stereo not drawn): the outcome was inactive.

`COc1ccc(OCCSc2nnc3sc4ccccc4n23)cc1`: the compound was called inactive.

Take `Cc1cnc(C(=O)Nc2ccc(N3CCOCC3)cc2)cn1`: the call was inactive.

On to `Cc1ccc2nc(NC(=O)c3cccs3)sc2c1`, for which the result was active.

`COc1cccc(NC(=O)CSc2nnc(-c3ccoc3C)n2CC2CCCO2)c1` (stereo not drawn): the compound was called inactive.

Take `COC(=O)c1noc(-c2ccc(C)cc2)n1`: the compound was classed as inactive.

With `COc1cc(C2CC(=O)n3c(nc4ccccc43)S2)cc(OC)c1OC` (stereo not drawn), the call was inactive.

On to `COc1cccc(-c2nc3ccccc3s2)c1`, for which the compound was called inactive.

With `O=C(N/N=C/c1ccc([N+](=O)[O-])s1)c1cccc(Br)c1`, the compound was called inactive.

As for `Oc1c(C(c2ccco2)N2CCOCC2)sc2ncnn12` (stereo not drawn), the outcome was inactive.

Consider `N#Cc1c(/N=C/c2cccs2)sc2c1CCCCC2`, for which the call was active.

Turning to `CCN(CC)C(=O)C(C)N(C#N)c1nc(NC(C)C)nc(NC(C)C)n1` (stereo not drawn), the result was inactive.

Turning to `O=C1CCCCCN1C(=O)c1cccc(C(=O)N2CCCCCC2=O)c1`, the call was inactive.

For the compound `O=C(CSc1nc2ccsc2c(=O)n1NC(=O)c1ccccc1)NCc1ccco1`, the result was inactive.

On to `CCOC(=O)c1c(C)[nH]c(C(=O)OCC(=O)N2CCc3ccccc32)c1C`, for which the result was inactive.

As for `COc1ccccc1C1/C(=C(/O)c2ccc(Cl)cc2)C(=O)C(=O)N1CCN1CCOCC1` (stereo not drawn), the outcome was inactive.

With `CCC(C)NC(=O)c1cc2cc3ccc(OC)cc3nc2s1` (stereo not drawn), the compound was classed as inactive.

With `CCOC(=O)c1nn(-c2ccc3c(c2)CCN3C(C)=O)cc1O`, the compound was called active.

Take `Cc1ccc(NC(=O)c2ccc(N3C(=O)C4CC=C(Cl)CC4C3=O)cc2)cc1` (stereo not drawn): the result was inactive.

Take `CC(C)(C)NC(=O)Nc1ccc2nccnc2c1`: the result was inactive.

Regarding `O=c1c2ccccc2nc2c3ccccc3c3nncn3n12`, the compound was called inactive.

In the case of `O=C(CCCSc1nnc(-c2cccs2)n1CC1CCCO1)c1ccccc1` (stereo not drawn), the result was inactive.

As for `CCCCC(CC)CNC(=O)C1CCCN(S(=O)(=O)c2cnc[nH]2)C1` (stereo not drawn), the call was inactive.

For the compound `CN(C)c1ccc(N/C=C/C(=O)c2ccc(F)cc2)cc1`, the compound was classed as active.

As for `CS(=O)(=O)c1ccc2nc(NC(=O)c3ccco3)sc2c1`, the compound was called inactive.

For `COCCNC(=O)CNS(=O)(=O)c1ccc2nc(C)sc2c1`, the outcome was inactive.

With `O=C(Nc1nnc(C(F)(F)F)s1)C1COc2ccccc2O1` (stereo not drawn), the compound was called inactive.

Turning to `COc1ccc(C2CC(=O)n3c(nc4ccccc43)S2)cc1OC` (stereo not drawn), the result was inactive.

In the case of `Clc1c(CSc2nc3ccccc3o2)nc2sccn12`, the compound was classed as inactive.

On to `CSCCOC(=O)c1[nH]c2c(c1C)C(=O)CC(c1ccco1)C2` (stereo not drawn), for which the result was active.

As for `CC1=CC(C)(C)N(C(=O)c2ccccc2)c2ccc(C)cc21`, the compound was classed as inactive.

Consider `CCOC(=O)c1[nH]c(C)c(C(=O)Nc2ccccc2C)c1C`, for which the outcome was active.

Consider `COCCNC(=O)Nc1ccc2nc(C)sc2c1`, for which the compound was called inactive.

Take `COc1ccc(CNC(=O)Nc2ccc(C)cc2)cc1`: the outcome was inactive.

In the case of `CCCCOc1ccc(CN2CCC(O)CC2)cc1`, the outcome was inactive.

With `COC(=O)c1ccc(CSc2nnc(SCc3ccc(C(=O)OC)o3)s2)o1`, the result was inactive.

Take `Fc1ccc(-c2cc(C(F)(F)F)nc(N3CCCCC3)n2)cc1`: the compound was called inactive.

Consider `CCSc1n[nH]c2nc3c(c(=O)n12)C1(CCCC1)Cc1ccccc1-3`, for which the compound was called inactive.

As for `COc1cc(C2=NOC(C(=O)NCc3cccs3)C2)cc(OC)c1OC` (stereo not drawn), the compound was called inactive.

Regarding `COc1cccc(CNC(=O)c2cc3ccccn3n2)c1`, the result was inactive.

On to `CC(C)CCNC(=O)C1C2C=CC3(CN(Cc4ccccc4Cl)C(=O)C13)O2` (stereo not drawn), for which the call was inactive.

With `Cc1ccc(OCC(=O)Nc2ccc(N3CCOCC3)cc2)cc1`, the outcome was inactive.

Take `COC(=O)c1ccc(OC(=O)c2ccc(OC)c(OC)c2)c(OC)c1`: the result was inactive.

For `CCOc1ccccc1NC(=O)CN(c1ccc(OC)cc1)S(=O)(=O)c1c(C)noc1C`, the outcome was inactive.

With `COc1cc(C2C(C#N)=C(N)Oc3cc(C)oc(=O)c32)cc2c1OCO2` (stereo not drawn), the call was inactive.

Take `Cc1ccc(NC(=O)c2noc3c2CCCCC3)cc1`: the compound was classed as inactive.

Consider `COC(=O)c1sc(NC(=O)COc2ccc(OC)cc2)nc1C`, for which the compound was called inactive.

As for `CC(C)(C)C(=O)Nc1ccc(-c2cn3ccsc3n2)cc1`, the outcome was active.

`CCN(CC)CCOC(=O)c1cccc(Cl)c1`: the outcome was inactive.

Regarding `Cc1ccc(C)c(N2CCN(C(=O)c3ccc(CS(=O)(=O)c4ccccc4C)o3)CC2)c1`, the compound was classed as inactive.

As to `c1cc(-c2nc3ccccc3o2)nc(-c2nc3ccccc3o2)c1`, the call was inactive.

`O=C(c1cc(-c2ccc(Cl)cc2Cl)on1)N1CCN(C(=O)c2ccco2)CC1`: the compound was called inactive.

With `Cc1ccc(C)c2[nH]c(=O)c(CCNC(=O)C(C)(C)C)cc12`, the result was inactive.

For the compound `Cc1ccc(-c2cc(C(=O)N3CCCC3)no2)cc1`, the compound was classed as active.

For `Cc1cnc(NC(=O)COc2ccccc2Cl)s1`, the compound was called active.

Regarding `Cc1cc(OCC(=O)N2CCc3ccccc3C2)c2c(-c3ccccc3)cc(=O)oc2c1`, the compound was called inactive.

As to `CC(=O)NCCSCCNC(C)=O`, the call was inactive.

`COc1ccc2[nH]c3nc(SCc4nnc(-c5ccccc5)o4)nnc3c2c1`: the compound was called inactive.

Consider `Cc1cc2nnc(SCC(=O)N3C(C)CCCC3C)n2c(N)n1` (stereo not drawn), for which the call was inactive.

Take `CC(Cc1ccccc1)NC(=O)C1CCCNC1=O` (stereo not drawn): the compound was classed as inactive.

Consider `CCn1nc(C)c(NC(=O)CCCSc2nc(-c3ccco3)cc(C(F)(F)F)n2)c1C`, for which the call was inactive.

As for `Cc1ccc(CN(c2ccc(C(=O)NCc3ccccn3)cc2)S(C)(=O)=O)cc1`, the result was inactive.

As to `Cc1nn2cc(-c3ccc(Cl)cc3)nc2s1`, the result was active.

For the compound `COc1cc2c(cc1NC(=O)CN1C(=O)NC3(CCc4ccccc43)C1=O)oc1ccccc12` (stereo not drawn), the compound was called inactive.

On to `O=C(COc1cccc(C(F)(F)F)c1)NCCCN1CCCC1=O`, for which the result was inactive.

For the compound `CC1=C(C(=O)OCc2ccccc2)C(c2ccco2)C2=C(CC(C)(C)CC2=O)N1` (stereo not drawn), the compound was classed as inactive.

`CC(CC(=O)O)CC(=O)Nc1ccccc1C(=O)O` (stereo not drawn): the outcome was inactive.

As for `Cn1c(=O)c2c(nc(CN3CCN(c4ccccc4)CC3)n2CCCc2ccccc2)n(C)c1=O`, the result was inactive.

For `O=C(c1cc(-c2cccc(O)c2)on1)N1CCOCC1`, the result was inactive.

For `Cc1ccc(O)c(C(=O)CC(=O)c2cccc(F)c2)c1`, the outcome was inactive.

`COc1cc2c(cc1OC)C1C/C(=N\O)C(CC(C)C)CN1CC2` (stereo not drawn): the outcome was inactive.

In the case of `CCOC(=O)C1CCN(C(=O)CN(c2cccc(C(F)(F)F)c2)S(C)(=O)=O)CC1`, the outcome was inactive.

Consider `COc1ccc(-c2nc(-c3cccs3)c(-c3cccs3)[nH]2)cc1O`, for which the outcome was inactive.

For `COc1ccc(S(=O)(=O)Nc2nnc(C(C)(C)C)s2)cc1`, the compound was classed as inactive.

For the compound `Cn1c(-n2c(-c3ccco3)nc3ccccc3c2=O)nc2ccccc21`, the compound was called inactive.

In the case of `COc1ccc(OC)c(NC(=O)C2CCCNC2=O)c1` (stereo not drawn), the outcome was inactive.

Consider `CC[C@]1(O)CC2CN(CCc3c([nH]c4ccccc34)[C@@](C(=O)OC)(c3cc4c(cc3OC)N(C=O)[C@H]3[C@@](O)(C(=O)OC)[C@H](OC(C)=O)[C@]5(CC)C=CCN6CC[C@]43[C@@H]65)C2)C1` (stereo partly drawn), for which the compound was called active.

Turning to `CC1Cc2ccccc2N1c1nc(C2CC2)nc2c1nnn2Cc1ccccc1` (stereo not drawn), the compound was called inactive.

In the case of `Nc1ccc2oc(-c3ccccn3)nc2c1`, the compound was called inactive.

As to `c1ccc(-c2ccc(-c3nc(-c4cccnc4)no3)cc2)cc1`, the outcome was inactive.

As to `COc1ccc(Cn2c3nc4ccccc4nc3c3c(=O)n(Cc4ccco4)c(C)nc32)cc1`, the outcome was inactive.

In the case of `COCCOC(=O)c1[nH]c2c(c1C)C(=O)CC(c1ccc(F)cc1)C2` (stereo not drawn), the call was inactive.

`COC(=O)c1ccccc1NC(=O)c1ccc(-c2cccc(Cl)c2)o1`: the result was inactive.

Consider `Cc1onc(-c2c(F)cccc2Cl)c1C(=O)NCCCN1CCOCC1`, for which the call was inactive.

On to `Cc1ccccc1OCC(=O)Nn1c(COc2ccccc2)nc2ccccc2c1=O`, for which the call was inactive.

For the compound `CCOc1cc(/C=N/n2cnnc2)c(Br)cc1O`, the compound was classed as active.

Regarding `COc1ccc(-n2c(Cc3cc(=O)[nH]c(=O)[nH]3)nnc2SCC(=O)N2CCCC2)cc1`, the compound was classed as inactive.

As for `CCCCS(=O)(=O)Nc1ccc(C(=O)NCC2CCCO2)cc1` (stereo not drawn), the compound was called inactive.

`Cc1oc2c(c1C(=O)c1ccccc1)C(=O)C(=O)c1ccccc1-2`: the call was active.

Consider `COc1ccc(Cl)cc1S(=O)(=O)N1CCN(C(=O)c2cc(OC)c(OC)c(OC)c2)CC1`, for which the compound was called inactive.

Take `COc1ccc(-c2nsc3c(N4CCN(S(=O)(=O)c5ccccc5)CC4)ncnc23)cc1`: the compound was called inactive.

With `COc1cccc(C(=O)Nc2ccc(NC(=O)C(C)(C)C)cn2)c1`, the outcome was active.

On to `Oc1cccc2ccc(Nc3ccccn3)nc12`, for which the outcome was active.

On to `O=C(CSc1nc2ccccc2s1)CSc1nc2ccccc2s1`, for which the compound was classed as inactive.

With `CN(C)CCCN1c2ccccc2Sc2ccccc21`, the outcome was inactive.

Consider `O=C(NCCN1CCN(Cc2ccccc2Cl)CC1)Nc1ccccc1`, for which the call was inactive.

As to `CCC(=O)NCC(c1cccs1)N1CCOCC1` (stereo not drawn), the compound was classed as inactive.

As to `O=c1c2ccccc2nc2n1CCC2`, the compound was called inactive.

Turning to `CCN(CC)c1ccc2cc(-c3nc4ccccc4n3C)c(=O)oc2c1`, the compound was called inactive.

In the case of `CCn1c(-c2ccco2)nc2ccccc21`, the outcome was inactive.

Turning to `CCc1nn(C(C)C(=O)NCCN2CCN(c3cccc(C)c3C)CC2)c(=O)c2cc3occc3n12` (stereo not drawn), the outcome was inactive.

Consider `CC(C)C(=O)Nc1ccc2oc(-c3cc(F)c(F)cc3Cl)nc2c1`, for which the compound was called inactive.

Turning to `Nc1nonc1/C(=N/O)N1CCN(CCO)CC1`, the compound was called inactive.

Consider `O=C(N1CCOCC1)N1CCN(c2ccccn2)CC1`, for which the result was inactive.

`Cc1c(C(N)=O)sc2nc(-c3ccccc3)cn12`: the call was inactive.

For the compound `Nc1ccc2c(c1)-c1ccccc1S(=O)(=O)N2`, the call was inactive.

In the case of `CC1=C(C(=O)OCc2ccccc2)C(c2ccc3ccccc3c2)NC(=O)N1CCCCCC(=O)O` (stereo not drawn), the compound was called inactive.

Turning to `Cc1ccc2c(c1)c1c3n2CCN(C(=O)CN2CCN(C)CC2)C3CCC1` (stereo not drawn), the compound was called inactive.

Turning to `CCOc1ccc(-c2nnc(NC3=NCCCCC3)o2)cc1`, the call was inactive.
